Sampled rows, rich in hits. Any-hit rate of the full collection: about 11%.
JMJD2A Tudor inh = qHTS Assay for Inhibitors of JMJD2A-Tudor Domain. Lysine-specific demethylase 4A (Homo sapiens), O75164. AlphaScreen JMJD2A-Tudor / H3K4me3 peptide binding. Potency, µM (titrated, usually from 114 µM), actives largely listed as inhibitors. hit rate 4.4% among 390,000. AID 504339, 2011; note: nearly all actives have a fitted effect of over 50% in size
G9a inh = qHTS Assay for Inhibitors of Histone Lysine Methyltransferase G9a. Histone-lysine N-methyltransferase EHMT2 (Homo sapiens), Q96KQ7. G9a H3K9 monomethylation, AlphaScreen, 2 h. Potency, µM (doses to about 102 µM), hits mostly inhibitors. hit rate 8.8% among 350,000; note: nearly all actives have a fitted effect of over 75% in size
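AlphaScreen read-out: biotin-H3K9 peptide (500 nM) methylation by 20 nM enzyme with 20 uM SAM, 2 h at room temperature after 15 min compound preincubation; anti-monomethyl H3K9 antibody plus donor/acceptor beads, 10 min dark.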
HP1b chromo inh = HTS for Inhibitors of HP1-beta Chromodomain Interactions with Methylated Histone Tails. AlphaScreen HP1-beta / biotin-H3K9me3 peptide binding. Potency, µM (doses to about 114 µM), most hits filed as inhibitors. hit rate 0.56% among 390,000; note: nearly all actives have a fitted effect of over 70% in size
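Compound inhibition of the preformed complex between 50 nM HP1-beta and 50 nM biotinylated H3K9me3 peptide was read by AlphaScreen. Buffer was PBS pH 7.4 with 0.01% Tween-20. Incubations ran 30 min at room temperature, with 10 ug/mL donor/acceptor beads.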
BAZ2B block = qHTS Assay for Inhibitors of BAZ2B. Bromodomain adjacent to zinc finger domain protein 2B (Homo sapiens), Q9UIF8. AlphaScreen BAZ2B-H3K14Ac peptide displacement. Potency, µM (doses to about 114 µM), most hits filed as inhibitors. hit rate 4.4% among 360,000. AID 504333, 2011; note: nearly all actives have a fitted effect of over 60% in size
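AlphaScreen displacement of biotin-H3(5-23)K14Ac peptide (50 nM final) from BAZ2B (50 nM final) in PBS pH 7.4, 0.01% Tween-20; complex preformed 30 min RT, then compounds (top 110 uM) 30 min RT, beads 20 min dark.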
PI5P4Ka inh = qHTS for Inhibitors of phosphatidylinositol 5-phosphate 4-kinase (PI5P4K) | Phosphatidylinositol 5-phosphate 4-kinase type-2 alpha (Homo sapiens), P48426 | PI5P4Kalpha enzyme, ADP-Glo luminescence, 60 min; active compounds read low | max response, % | hit rate 1.2% among 330,000 | AID 652105, 2013; active = max response of -50% or lower; inconclusive = between -30% and -50%; inactive = -30% or higher; note: value at the top dose of about 77 µM
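ADP-Glo luminescence end-point read after a 60 min room-temperature kinase reaction of PI5P4Kalpha plus substrate, initiated with ATP at 5 microM final. Buffer: 0.038 M HEPES pH 7.4, EGTA, 0.1% CHAPS, 5% DMSO.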
L3MBTL1 block = qHTS Assay for the Inhibitors of L3MBTL1; AlphaScreen L3MBTL1–H3K9me1 peptide binding; Potency, µM (series often up to 57.1 µM), usual class: inhibitors; hit rate 0.66% among 230,000; note: nearly all actives have a fitted effect of over 60% in size
Target sequence (Q9Y468 whole entry, looked up): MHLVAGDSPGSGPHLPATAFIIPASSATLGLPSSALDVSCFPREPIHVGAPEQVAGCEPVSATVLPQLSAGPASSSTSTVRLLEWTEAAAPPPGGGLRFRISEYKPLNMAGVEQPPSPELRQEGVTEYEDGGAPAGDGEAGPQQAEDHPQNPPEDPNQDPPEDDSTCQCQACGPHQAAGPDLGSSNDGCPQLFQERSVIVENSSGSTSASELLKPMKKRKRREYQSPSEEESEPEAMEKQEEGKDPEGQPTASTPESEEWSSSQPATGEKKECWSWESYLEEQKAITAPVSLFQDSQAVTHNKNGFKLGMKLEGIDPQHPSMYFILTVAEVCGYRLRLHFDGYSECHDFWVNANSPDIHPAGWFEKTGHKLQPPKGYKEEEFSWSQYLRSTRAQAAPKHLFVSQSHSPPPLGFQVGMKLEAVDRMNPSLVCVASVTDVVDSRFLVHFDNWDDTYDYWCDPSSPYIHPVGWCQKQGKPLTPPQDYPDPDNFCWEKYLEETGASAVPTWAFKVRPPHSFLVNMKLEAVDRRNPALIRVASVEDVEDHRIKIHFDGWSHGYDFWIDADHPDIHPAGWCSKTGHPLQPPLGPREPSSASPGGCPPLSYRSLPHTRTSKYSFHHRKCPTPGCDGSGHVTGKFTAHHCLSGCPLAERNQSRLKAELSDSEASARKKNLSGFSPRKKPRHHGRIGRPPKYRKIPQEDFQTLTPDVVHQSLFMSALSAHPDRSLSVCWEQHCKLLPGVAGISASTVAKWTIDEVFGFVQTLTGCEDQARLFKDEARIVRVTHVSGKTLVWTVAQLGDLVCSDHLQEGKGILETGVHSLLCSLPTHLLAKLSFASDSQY
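AlphaScreen proximity signal between nickel-chelate acceptor and streptavidin donor beads (final 10 ug/mL) reports binding of 50 nM L3MBTL1 to 75 nM biotin-H3 K9me1 peptide; complex incubated with compounds 30 min at room temperature; cefsulodin titration as control.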
Numbers stand for hits; [ ] = another dose, or the depositor's remark. Unless noted, calls come from the whole dose curve; as a rule, active = well fitted inhibition curve with a large enough effect; inconclusive = small, poorly fitted or top-dose-only effect; inactive = no such curve, though single readings can be large or run the other way.

What do the screens show for `Cc1cccc(Cn2cc(C(=O)Nc3ccc(F)c(C(F)(F)F)c3)ccc2=O)c1`?
JMJD2A Tudor inh: inactive; G9a inh: inactive; HP1b chromo inh: inactive; BAZ2B block: inactive

What do the screens show for `COc1cc(C(C2C(=O)CC(C)(C)CC2=O)C2C(=O)CC(C)(C)CC2=O)ccc1O`?
JMJD2A Tudor inh: inactive; G9a inh: inactive[0.501 µM]; HP1b chromo inh: inactive; BAZ2B block: inactive; PI5P4Ka inh: inconclusive

Results for CN(C)c1ncc2nc(-c3ccc(F)cc3)c(=O)n(C)c2n1 ?
G9a inh: inactive[0.501 µM]

How did COc1ccc(-c2n[nH]c(=S)n2/N=C/C=C\c2ccccc2OC)cc1 do in these assays?
JMJD2A Tudor inh: 89µM; G9a inh: inconclusive; HP1b chromo inh: inactive; BAZ2B block: inactive; PI5P4Ka inh: inactive; L3MBTL1 block: inactive

How did O=C1/C(=C/c2ccccc2)SC(=S)N1N1C(=O)C2CC2C1=O (stereo not given) do in these assays?
JMJD2A Tudor inh: inactive; G9a inh: 25µM; HP1b chromo inh: inactive; BAZ2B block: inactive; PI5P4Ka inh: inactive

What do the screens show for `CC(=O)Oc1ccc(N2C(=O)C3C(C2=O)C2(C)C=CC3(C)O2)cc1` (stereo not given)?
G9a inh: 5.6µM; BAZ2B block: inactive; L3MBTL1 block: inactive

What do the screens show for `CCOc1cc(CNC(=O)C2CCN(c3nc4ccccc4[nH]3)CC2)cc(OCC)c1OCC`?
JMJD2A Tudor inh: inactive; G9a inh: inactive; HP1b chromo inh: inactive; BAZ2B block: inactive

Results for CCN(CC)CCN(C(=O)c1ccc(N2C(=O)CCC2=O)cc1)c1nc2cc3c(cc2s1)OCCO3 ?
JMJD2A Tudor inh: inactive; G9a inh: 50µM; HP1b chromo inh: inactive; PI5P4Ka inh: inactive

Results for Nn1c(-c2ccccn2)nnc1-c1ccccn1 ?
JMJD2A Tudor inh: 79µM; G9a inh: inactive[12.7 µM]; HP1b chromo inh: inactive; BAZ2B block: 32µM; PI5P4Ka inh: inactive; L3MBTL1 block: inactive

How did O=C(N/N=C/c1cc([N+](=O)[O-])ccc1O)c1ccc(COc2ccc3c(c2)CCC3)o1 do in these assays?
JMJD2A Tudor inh: inconclusive; HP1b chromo inh: inconclusive; BAZ2B block: 45µM; PI5P4Ka inh: -56

Results for O=C(Nc1cccc([N+](=O)[O-])c1)N1CCN(c2ccccc2)CC1 ?
JMJD2A Tudor inh: inactive; HP1b chromo inh: inactive; BAZ2B block: inconclusive; PI5P4Ka inh: inactive; L3MBTL1 block: inactive

Results for CC(=O)C1CCC2C3CC(C)C4=CC(=O)CC[C@@]4(C)C3C(O)C[C@@]12C (stereo not given in full) ?
G9a inh: inactive[2.33 µM]

Results for c1ccc(SCc2nc3ccccc3s2)nc1 ?
JMJD2A Tudor inh: inactive; G9a inh: 35.5µM; HP1b chromo inh: inactive; BAZ2B block: inactive; PI5P4Ka inh: inactive

How did CC1(C)c2ccccc2N2CCC(=O)NC21/C=C/c1ccco1 (stereo not given) do in these assays?
JMJD2A Tudor inh: inactive; G9a inh: 39.8µM; HP1b chromo inh: inactive; BAZ2B block: inconclusive; PI5P4Ka inh: inactive; L3MBTL1 block: inactive

How did O=C(Nc1ccccc1N1CCOCC1)c1ccco1 do in these assays?
JMJD2A Tudor inh: inactive; G9a inh: inactive; HP1b chromo inh: inactive; BAZ2B block: inactive; PI5P4Ka inh: inactive

What do the screens show for `CCOc1cccc(-c2nnc3sc(C4CCCCC4)nn23)c1`?
JMJD2A Tudor inh: inactive; G9a inh: 35.5µM; HP1b chromo inh: inconclusive; BAZ2B block: inactive; PI5P4Ka inh: inactive; L3MBTL1 block: inactive

How did CCOC(=O)c1ccc(NC(=O)C(CC)Sc2nc3ccncc3[nH]2)cc1 (stereo not given) do in these assays?
JMJD2A Tudor inh: inactive; G9a inh: inactive; HP1b chromo inh: inactive; BAZ2B block: inactive

Results for COc1ccc(-c2nc(Cn3c(SCc4ccc(C)cc4)nc4cccnc43)c(C)o2)cc1OC ?
JMJD2A Tudor inh: inconclusive; G9a inh: inconclusive; HP1b chromo inh: inactive; BAZ2B block: inconclusive

How did O=C1ON=C(c2ccc(Cl)c([N+](=O)[O-])c2)/C1=C/c1cccc([N+](=O)[O-])c1O do in these assays?
JMJD2A Tudor inh: 20µM; G9a inh: inconclusive; HP1b chromo inh: inactive; BAZ2B block: inactive; PI5P4Ka inh: inactive; L3MBTL1 block: inactive

How did CCCOc1ccc(CCC(=O)O)cc1 do in these assays?
JMJD2A Tudor inh: inactive; HP1b chromo inh: inactive; BAZ2B block: inactive; PI5P4Ka inh: inactive; L3MBTL1 block: inactive

How did CCCCNS(=O)(=O)c1ccc2nc(SCC(=O)Nc3ccccc3)[nH]c2c1 do in these assays?
JMJD2A Tudor inh: inactive; G9a inh: inconclusive; HP1b chromo inh: inactive; BAZ2B block: inactive; PI5P4Ka inh: inactive; L3MBTL1 block: inactive

What do the screens show for `Cc1ccc(S(=O)(=O)CCC(=O)Oc2ccc3c(C)cc(=O)oc3c2)cc1`?
JMJD2A Tudor inh: inconclusive; G9a inh: 50µM; HP1b chromo inh: inactive; BAZ2B block: inactive; PI5P4Ka inh: inactive; L3MBTL1 block: inactive

What do the screens show for `COc1ccc(CNC2CCSc3ccccc32)cc1OC` (stereo not given)?
JMJD2A Tudor inh: 8.91µM; G9a inh: 10µM; HP1b chromo inh: inconclusive; BAZ2B block: 50.1µM; PI5P4Ka inh: inactive

How did COc1cc(C(=O)Nc2nonc2-c2ccc(C)c(C)c2)cc(OC)c1OC do in these assays?
JMJD2A Tudor inh: inactive; G9a inh: inactive; HP1b chromo inh: inactive; BAZ2B block: inactive

Results for CSc1nsc(/C=C/Nc2ccc(C(=O)O)cc2)c1C#N ?
JMJD2A Tudor inh: inconclusive; G9a inh: 12.6µM; HP1b chromo inh: inconclusive; BAZ2B block: 39.8µM; PI5P4Ka inh: inactive; L3MBTL1 block: inactive

What do the screens show for `COc1ccc(-c2noc(CSc3nnc(-c4ccncc4)n3-c3ccc(OC)cc3)n2)cc1`?
JMJD2A Tudor inh: inactive; G9a inh: inactive; HP1b chromo inh: inactive; BAZ2B block: inconclusive

What do the screens show for `O=C(Nc1cccnc1Cl)c1ccc(=O)oc1`?
JMJD2A Tudor inh: inconclusive; G9a inh: 35µM; HP1b chromo inh: inactive; BAZ2B block: 56µM; PI5P4Ka inh: inconclusive; L3MBTL1 block: inconclusive

Assay outcomes: PubChem BioAssay, National Center for Advancing Translational Sciences (NCATS)
